# Experiments:
# Conditions in all cases: concentration: 1 μM, replicates: in singlicate; n = 1
# [1] = test system: EIF2AK1
# [2] = test system: EPHA1
# [3] = test system: EPHA2
# [4] = test system: EPHA3
# [5] = test system: EPHA4
# [6] = test system: EPHA5
# [7] = test system: EPHA6
# [8] = test system: EPHA7
# [9] = test system: EPHA8
# [10] = test system: EPHB1
# [11] = test system: EPHB2
# [12] = test system: EPHB3
# [13] = test system: EPHB4
# [14] = test system: EPHB6
# [15] = test system: ERBB2
# [16] = test system: ERBB3
# [17] = test system: ERBB4
# [18] = test system: T1, ERK1
# T1 construct: gene MAPK3
# [19] = test system: T2, ERK2
# T2 construct: gene MAPK1
# [20] = test system: T3, ERK3
# T3 construct: gene MAPK6
# 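Also: KINOMEscan kinase panel screen.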
Compound,%Inh [1] [%],%Inh [2] [%],%Inh [3] [%],%Inh [4] [%],%Inh [5] [%],%Inh [6] [%],%Inh [7] [%],%Inh [8] [%],%Inh [9] [%],%Inh [10] [%],%Inh [11] [%],%Inh [12] [%],%Inh [13] [%],%Inh [14] [%],%Inh [15] [%],%Inh [16] [%],%Inh [17] [%],%Inh [18] [%],%Inh [19] [%],%Inh [20] [%]
COc1ccc(NC(=O)Nc2ccc(C)c(-c3ccc(C(=O)Nc4ccncc4)cc3)c2)cc1 [GSK1398475],0,6,8,13,1,0,11,4,14,13,12,13,13,20,0,0,19,2,0,9
Clc1cccc(-c2nc(Nc3ccncc3)c3ccccc3n2)c1 [GW873004],0,100,38,0,5,0,0,15,18,19,2,0,45,0,38,46,0,1,12,0
OCCOCCn1ccc2ncnc(Nc3ccc(Oc4cccc(Cl)c4)c(Cl)c3)c21,0,0,1,0,0,0,0,0,0,2,0,6,0,2,100,0,96,0,0,0
Nc1nc(-c2cccnc2)c(-c2ccnc3ccccc23)s1 [GW684083],0,0,21,12,4,0,8,0,9,6,0,17,11,28,51,20,8,11,4,0
Cn1ccc2ncnc(Oc3ccc(NC(=O)Nc4cccnc4)c(Cl)c3)c21,0,0,0,4,29,11,32,7,10,9,2,12,10,5,18,2,0,0,11,0
COc1ccc(Nc2nccc(N3CCC(NC(=O)Nc4ccc5c(c4)OCO5)C3)n2)cc1 (stereo not shown) [GSK1379745],0,8,0,0,11,0,19,7,20,4,0,24,29,47,28,28,0,3,12,14
O=C(Nc1n[nH]c2nc(-c3ccco3)c(Br)cc12)c1ccc(CN2CCCC2)cc1.O=C(O)[C@H](O)[C@@H](O)C(=O)O [SB-742352],0,3,0,0,100,0,100,0,7,6,47,0,0,95.7,0,0,27,0,0,0
CN1c2ccc(-c3ccc(C(=O)NCCO)cc3)cc2-c2[nH]ncc2S1(=O)=O,0,11,27,14,14,19,22,3,0,7,20,18,23,54,8,0,10,10,11,5
Cc1ccc(O)cc1Nc1cc(C(F)(F)F)nc2ccc(-c3ccncc3)cc12 [GW630823],0,6,17,0,5,3,5,88,68,12,3,0,18,9,0,0,0,2,5,9
Oc1ccc2ncnc(Nc3ccc(OCc4ccccc4)cc3)c2c1 [GI262866],0,11,0,0,6,0,16,3,14,14,0,12,2,0,99.2,15,77,0,0,3
COc1cc2c(Nc3cccc(NC(=O)c4ccccc4)c3)ncnc2cc1OCCCN1CCOCC1 [GSK223810],0,7,29,6,6,0,2,3,24,4,0,5,0,60,18,0,55,0,0,0
c1ccc(-c2ccc3c(-c4ccnc(Nc5ccc6c(c5)OCCO6)n4)cnn3n2)cc1 [GW818941],0,7,18,0,21,0,12,14,17,18,3,13,10,0,21,15,0,11,6,0
COc1ccc(Nc2nccc(N3CCC(NC(=O)c4cccc(NC(C)=O)c4)C3)n2)cc1 (stereo not shown) [GSK1379732],0,0,20,1,0,0,0,0,0,1,8,1,11,16,52,30,0,0,0,5
Nc1nccc2scc(-c3ccc4c(c3)CCN4C(=O)Cc3cc(F)ccc3F)c12 [GSK2587663],0,11,17,0,12,0,25,6,20,7,10,34,27,59,14,0,46,3,0,4
Cc1cc(N2CCC(NS(=O)(=O)c3ccc(F)cc3)CC2)nc(Nc2cccc(C#N)c2)n1.O=C(O)C(F)(F)F [GSK1653537],0,1,0,0,7,0,5,6,19,15,0,1,13,8,13,0,0,0,0,7
CN1CCC(n2cnc(-c3ccc(F)cc3)c2-c2ccnc(NC3CCNCC3)n2)CC1 [SB-229482],0,0,5,18,7,5,5,0,0,0,11,4,0,8,32,18,4,0,14,30
O=C(NCCCN1CCCC1=O)c1cnc(NCc2cc(Cl)ccc2Cl)nc1NC1CCNCC1,0,9,2,0,0,2,0,0,0,7,0,0,0,19,9,3,0,0,11,0
Fc1ccc(Nc2nccc(-c3c(-c4ccc(Cl)cc4)nn4ncccc34)n2)cc1F [GW829058],0,13,3,27,12,24,15,8,9,20,17,15,14,23,21,36,0,6,28,0
FC(F)(F)c1cc(Nc2nccc(-c3c(-c4ccc(Cl)cc4)nn4ncccc34)n2)ccc1Cl [GW829351],0,0,0,0,4,0,0,0,3,0,0,0,0,0,0,0,45,0,0,0
Nc1nc(-c2ccccn2)c(-c2ccnc3ccccc23)s1 [GW548057],0,6,0,15,0,0,6,13,20,5,14,14,0,27,53,31,11,0,0,10
CCc1nc(-c2cccc(C)c2)c(-c2ccnc(NC(=O)c3ccccc3)c2)s1,15,0,0,4,32,28,45,12,15,14,4,36,37,100,46,2,34,0,40,4

Compound,%Inh [1] [%],%Inh [2] [%],%Inh [3] [%],%Inh [4] [%],%Inh [5] [%],%Inh [6] [%],%Inh [7] [%],%Inh [8] [%],%Inh [9] [%],%Inh [10] [%],%Inh [11] [%],%Inh [12] [%],%Inh [13] [%],%Inh [14] [%],%Inh [15] [%],%Inh [16] [%],%Inh [17] [%],%Inh [18] [%],%Inh [19] [%],%Inh [20] [%]
Cc1ccc(C)c(NC(=O)NCCNc2ccnc(Nc3ccc(F)cc3)n2)c1 [GSK1379878],0,6,11,0,0,0,0,0,3,0,0,0,0,11,0,3,38,0,0,0
Cc1ccc(NC(=O)c2cccc(C#N)c2)cc1-c1ccc(C(=O)Nc2ccncc2)cc1 [GSK1398463],7,12,30,13,43,0,34,12,46,22,13,26,25,2,0,0,32,0,0,5
N#Cc1ccc(Oc2ccc(Nc3ncnc4cc[nH]c34)cc2Cl)cc1,5,1,0,0,23,0,23,2,1,5,8,21,24,33,79,9,76,0,6,0
C[C@H]1CC[C@@H](C(=O)Nc2ccccc2)CN1c1cc(-c2ccc3c(N)n[nH]c3c2)nc(N)n1 [GSK2283293],10,0,11,0,3,0,15,6,23,22,0,24,12,13,25,0,39,0,2,4
COc1cc2ncnc(Nc3ccc(OCc4ccccc4Br)c(Cl)c3)c2cc1OC.Cl [GI261590],0,8,14,0,3,15,7,4,17,12,5,22,31,26,96.5,29,100,0,16,0
O=C(CCO)NCCn1ccc2ncnc(Nc3ccc(Oc4cccc(C(F)(F)F)c4)c(Cl)c3)c21,0,0,0,0,0,0,0,0,0,0,0,2,3,8,100,0,95.9,0,9,0
Nc1n[nH]c2nnc(-c3ccccc3)cc12 [SB-517389],13,9,4,0,14,0,0,8,15,9,80,10,22,0,7,0,0,0,0,16
Cl.Cn1ccc(-c2cccc(Nc3ccnc4cc(-c5nccs5)ccc34)c2)n1 [GW525701],0,25,0,100,0,0,0,6,7,14,0,9,47,94.2,53,64,45,0,0,0
Cl.O=S(=O)(c1cccc(F)c1)c1ccc(Nc2ncnc3cc(Br)sc23)cc1Cl [GSK306886],0,9,9,14,19,0,16,2,2,10,42,19,17,0,98.7,0,43,0,0,10
Cn1cc(-c2ccc3c(c2)CCN3C(=O)Cc2cccc(C(F)(F)F)c2)c2c(N)ncnc21 [GSK2606414],1,3,0,0,0,0,0,4,14,15,0,0,0,18,0,0,0,0,0,2
Fc1cccc(COc2ccc(Nc3ncnc4sc(-c5ccc[nH]5)cc34)cc2Cl)c1 [GW707818],0,0,0,18,0,0,0,0,4,1,15,0,0,16,100,0,88,0,0,3
FC(F)(F)c1ccc(-c2nn3ncccc3c2-c2ccnc(Nc3cccc(C(F)(F)F)c3)n2)cc1 [GW828205],0,34,19,0,81,0,78,0,0,2,1,68,55,0,13,27,35,0,3,0
CSc1nn2c(=O)cc(N3CCOCC3)nc2n1Cc1cccc(Cl)c1Cl [GSK2347225],2,1,11,15,8,1,3,12,15,29,0,6,11,52,0,0,0,0,17,15
CC(=O)Nc1n[nH]c2ncc(-c3ccccc3)cc12 [SB-548492],0,17,0,2,8,15,29,0,32,15,0,16,14,36,0,0,29,12,11,1
C[C@@H]1CCN(C(=O)CO)C[C@@H]1N(C)c1ncnc2[nH]ccc12,5,8,0,0,0,2,0,0,0,9,0,0,0,17,19,0,11,0,0,14
CC(C)(C)c1ccc(-n2cnc3c(N)ncnc32)cc1 [SKF-97263],0,14,23,0,27,0,28,8,16,3,17,31,15,9,29,0,0,7,0,0
O=C(c1ccc(-c2cc(-c3c[nH]nc3-c3ccccn3)ccn2)cc1)N1CCCC1 [GW792479],0,56,21,1,13,36,2,9,19,5,19,14,17,0,10,57,0,0,32,0
CS(=O)(=O)CCNCc1nc(-c2ccc3ncnc(Nc4ccc(OCc5cccc(F)c5)c(Cl)c4)c3c2)cs1.Cl [GW583340],0,5,0,13,0,0,0,0,0,1,0,0,5,19,99.7,0,99.1,0,0,12
Fc1ccc(-c2ncn(CCCNCc3ccccc3)c2-c2ccncc2)cc1,0,4,10,0,6,7,23,0,19,15,14,19,17,36,10,23,0,5,14,0
CNc1nccc(-c2c(-c3ccc(F)cc3)ncn2C2CCN(C)CC2)n1 [SB-222903],0,0,0,2,1,0,0,0,0,9,0,2,0,0,0,0,2,1,0,0

# Source: PMC5540273 (PLoS ONE, 2017)
